# Assay results as given in PubChem BioAssay (EPA / NIEHS).
# Results filed as inconclusive are left out. Activity calls are given as the source filed them. How the source made its calls, unless noted: active means hit-call score of the fitted dose curve at least 0.9, where 1 is the maximum; inactive means score below 0.9.
# Columns and labels:
# [1] = target: Nuclear respiratory factor 1 (Homo sapiens) (UniProt Q16656); assay: ATG_NRF1_CIS: Attagene CIS-FACTORIAL HepG2 Assay for human Nuclear Respiratory Factor 1 (NRF1) Orphan Gene (AID 2282987); conditions: HepG2 NRF1 cis-element reporter, Attagene multiplex; actives raise or lower the signal
# In short: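 Endogenous NRF1-driven reporter transcription measured in transiently transfected human HepG2 liver cells. Readout: reporter mRNA by RT-PCR and capillary electrophoresis with fluorescence detection, 24 h post-dosing. Gain or loss of signal fitted relative to DMSO baseline.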
# [2] = ATG_NFI_CIS: Attagene CIS-FACTORIAL HepG2 Assay for human Nuclear Factor I (NFI) (AID 2282989); conditions: HepG2 cis-regulatory reporter, NFI response element transcription; actives raise or lower the signal
# In short: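 Read-out: reporter mRNA via RT-PCR plus capillary electrophoresis with fluorescence detection. Transiently transfected HepG2 (endogenous TF activity on cis promoters), 24 h compound exposure; gain or loss of signal fitted against DMSO.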
# [3] = target: Myc proto-oncogene protein (Homo sapiens) (UniProt P01106); assay: ATG_Myc_CIS: Attagene CIS-FACTORIAL HepG2 Assay for human Myelocytomatosis (Myc) Proto-Oncogene Transcription Factor (AID 2282990); conditions: HepG2, Attagene cis-reporter transcription factor activity; actives raise or lower the signal
# In short: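 HepG2, transient MRTU transfection (cis promoters, endogenous TFs); 24 h dosing; TriZol RNA → oligo(dT) RT → PCR → 6-FAM primer extension → HpaI cut → CE. Bidirectional fit vs DMSO.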
# [4] = ATG_NRF2_ARE_CIS: Attagene CIS-FACTORIAL HepG2 Assay for human Nuclear Factor Erythroid 2 Related Factor 2 (NFR2) response to Antioxidant Response Elements (ARE) (AID 2282992); conditions: HepG2 Attagene ARE/NRF2 reporter, transcription factor activity; actives raise or lower the signal
# In short: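 Cis-factorial assay: transfected HepG2 reporter library, 24 h dosing, mRNA readout via RT-PCR/CE; DMSO-referenced bidirectional analysis.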
# [5] = ATG_Oct_MLP_CIS: Attagene CIS-FACTORIAL HepG2 Assay for human Octamer-Binding Transcription Factor (Oct) (AID 2282993); conditions: HepG2 Attagene cis-factorial Oct reporter, mRNA; actives raise or lower the signal
# In short: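 Read-out: reporter mRNA via RT-PCR plus capillary electrophoresis of 6-FAM-labelled fragments. Transiently transfected HepG2, 24 h exposure, endogenous TF activity on cis elements. Gain or loss of signal fitted relative to DMSO.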
# [6] = target: Cellular tumor antigen p53 (Homo sapiens) (UniProt P04637); assay: ATG_p53_CIS: Attagene CIS-FACTORIAL HepG2 Assay for human p53 Transcription Factor (AID 2282994); conditions: HepG2 p53 cis-element reporter, Attagene mRNA; actives raise or lower the signal
# In short: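 Using HepG2 hepatoma cells carrying cis-acting multiplexed reporters, mRNA induction is detected after a 24 h exposure. Gain- and loss-of-signal responses are fitted relative to DMSO-treated cells.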
# [7] = BSK_3C_TissueFactor: BioMAP Diversity Plus: 3C Assay for Tissue Factor Biomarker Activity (AID 2282997); conditions: BioMAP 3C HUVEC, tissue factor biomarker readout; actives raise or lower the signal
# In short: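 HUVEC were treated 24 h, then surface tissue factor measured by ELISA and fitted bidirectionally against DMSO. Parallel SRB total-protein staining assessed overt cytotoxicity at the same time point.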
# [8] = BSK_3C_uPAR: BioMAP Diversity Plus: 3C Assay for Urokinase-type plasminogen activator receptor (uPAR) Biomarker Activity (AID 2282998); conditions: BioMAP 3C HUVEC, uPAR biomarker ELISA; actives raise or lower the signal
# In short: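 HUVEC primary cells; 24 h post-dose; uPAR by ELISA; gain or loss of signal fitted bidirectionally vs DMSO baseline.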
# [9] = BSK_3C_VCAM1: BioMAP Diversity Plus: 3C Assay for Vascular cell adhesion molecule 1 (VCAM1) Biomarker Activity (AID 2282999); conditions: BioMAP 3C HUVEC, VCAM1 ELISA, cytokine-stimulated; actives raise or lower the signal
# In short: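 Endothelial cells from human umbilical vein are treated with test chemical. At 24 h, VCAM-1 is measured by ELISA, and responses in either direction are fitted relative to DMSO.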
# [10] = BSK_4H_Eotaxin3: BioMAP Diversity Plus: 4H Assay for Eotaxin 3 Biomarker Activity (AID 2283000); conditions: primary human endothelial cells (HUVEC); actives raise or lower the signal;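 on outcome: CCL26 protein level quantified by ELISA in parallel with SRB cytotoxicity check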
# In short: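 Eotaxin-3 (CCL26) levels were measured by ELISA in HUVEC primary cultures 24 h post-dosing. Gain or loss of signal was fitted in both directions, with DMSO serving as baseline and negative control.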
# [11] = target: human Peroxisome Proliferator-activated Receptor delta (PPARd), PPARD (gene 5467) (UniProt Q03181); assay: ATG_PPARd_TRANS: Attagene TRANS-FACTORIAL HepG2 Assay for human Peroxisome Proliferator-activated Receptor delta (PPARd) (AID 2283002; active means hit-call score of the fitted dose curve at least 0.9, where 1 is the maximum)
# In short: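 Transient HepG2 transfection (multiple GAL4-UAS RTUs, chimeric receptor-Gal4); 24 h dosing; total RNA → oligo(dT) RT → PCR → 6-FAM primer extension → HpaI cut → CE. Positive direction vs DMSO.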
# [12] = read-out: Intercellular Adhesion Molecule 1 (ICAM1), ICAM1 (gene 3383); assay: BSK_3C_ICAM1: BioMAP Diversity Plus: 3C Assay for Intercellular Adhesion Molecule 1 (ICAM1) Biomarker Activity (AID 2283003); conditions: primary human endothelial cells (HUVEC); actives raise or lower the signal
# In short: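 HUVEC primary cells stimulated under 3C conditions; ICAM1 measured by ELISA 24 h after compound dosing. Curves fitted bidirectionally against the DMSO baseline. Overt cytotoxicity checked by SRB staining of parallel cultures.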
# [13] = BSK_3C_Proliferation: Cell Proliferation Assessment in the BioMAP Diversity Plus: 3C Assay (AID 2283006); conditions: primary human endothelial cells (HUVEC);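 on AC50: potency may reflect either rise or fall in cell number versus DMSO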
# In short: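 Subconfluent HUVEC (3C system) cultured with chemical; relative cell number read at 48 h by sulforhodamine B total-protein staining (0.1% SRB after 10% TCA fixation, 560 nm). Bidirectional fit relative to DMSO.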
# [14] = target: Peroxisome proliferator-activated receptor gamma (Homo sapiens) (UniProt P37231); assay: ATG_PPARg_TRANS: Attagene TRANS-FACTORIAL HepG2 Assay for human Peroxisome Proliferator-activated Receptor-gamma (PPARg) (AID 2283007; active means hit-call score of the fitted dose curve at least 0.9, where 1 is the maximum)
# In short: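 Read-out: reporter mRNA induction, detected by fluorescence after RT-PCR and capillary electrophoresis. Transiently transfected human HepG2 liver cells carrying a chimeric NR-Gal4 construct were dosed for 24 h; activity was fitted upward relative to DMSO.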
# [15] = target: Nuclear receptor subfamily 1 group I member 2 (Homo sapiens) (UniProt O75469); assay: ATG_PXR_TRANS: Attagene TRANS-FACTORIAL HepG2 Assay for human Pregnane X Receptor (PXR) (AID 2283008; active means hit-call score of the fitted dose curve at least 0.9, where 1 is the maximum)
# In short: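 Fluorescence intensity of FAM-labelled, HpaI-digested reporter amplicons, separated by capillary electrophoresis, quantifies induction. HepG2 cells with PXR-Gal4 trans-reporter system were exposed 24 h; DMSO defines baseline.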
# [16] = ATG_NF_kB_CIS: Attagene CIS-FACTORIAL HepG2 Assay for human Nuclear Factor Kappa B (NF-kB) (AID 2282991); conditions: HepG2 Attagene cis-factorial NF-kB reporter mRNA; actives raise or lower the signal
# In short: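 Read-out: reporter transcript levels quantified by RT-PCR plus capillary electrophoresis of 6-FAM-labelled, HpaI-cut fragments. Transfected HepG2 cells, 24 h compound exposure, endogenous NF-kB-driven cis element; gain or loss scored versus DMSO.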
# [17] = target: human Peroxisome Proliferator-activated Receptor alpha (PPARa), PPARA (gene 5465) (UniProt Q07869); assay: ATG_PPARa_TRANS: Attagene TRANS-FACTORIAL HepG2 Assay for human Peroxisome Proliferator-activated Receptor alpha (PPARa) (AID 2283001; active means hit-call score of the fitted dose curve at least 0.9, where 1 is the maximum)
# In short: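 Read-out is fluorescence of reporter cDNA fragments resolved by capillary electrophoresis after RT-PCR. Human HepG2 liver cells carried transfected PPARa-Gal4 chimera and GAL4-UAS reporter units, treated 24 h; activity scored as increase over DMSO.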
# [18] = target: human Retinoic Acid Receptor gamma (RARg), RARG (gene 5916) (UniProt P13631); assay: ATG_RARg_TRANS: Attagene TRANS-FACTORIAL HepG2 Assay for human Retinoic Acid Receptor gamma (RARg) (AID 2283009; active means hit-call score of the fitted dose curve at least 0.9, where 1 is the maximum;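 on AC50: AC50 is for reporter induction above DMSO meaning RARg activation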)
# In short: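 HepG2 transiently transfected with GAL4-UAS reporter units and chimeric NR-Gal4 constructs; 24 h compound exposure. Reporter mRNA quantified by RT-PCR, FAM labeling, HpaI digestion and capillary electrophoresis; gain-of-signal versus DMSO.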
# [19] = target: human Retinoic Acid Receptor beta (RARb), RARB (gene 5915) (UniProt P10826); assay: ATG_RARb_TRANS: Attagene TRANS-FACTORIAL HepG2 Assay for human Retinoic Acid Receptor beta (AID 2283004; active means hit-call score of the fitted dose curve at least 0.9, where 1 is the maximum)
# In short: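 HepG2 cells were transiently transfected with GAL4-UAS reporter units that report activity of exogenous chimeric NR-Gal4 proteins, then exposed to compound for 24 h. Reporter mRNA was quantified by RT-PCR with capillary electrophoresis fluorescence, as gain of signal over DMSO.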
# [20] = target: Retinoic acid receptor alpha (Homo sapiens) (UniProt P10276); assay: ATG_RARa_TRANS: Attagene TRANS-FACTORIAL HepG2 Assay for human Retinoic Acid Receptor alpha (RARa) (AID 2283005; active means hit-call score of the fitted dose curve at least 0.9, where 1 is the maximum;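 on AC50: potency for increased reporter signal meaning RARa activation over DMSO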)
# In short: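 Reporter transcripts, measured by RT-PCR with fluorescent labeling and capillary electrophoresis after 24 h dosing, reflect activity of an exogenous human RARa–GAL4 fusion in transiently transfected HepG2. Fitted for increase relative to DMSO.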
# Chain of human Retinoic Acid Receptor gamma (RARg), RARG (gene 5916) (P13631 whole entry, looked up, the tested form may be a part): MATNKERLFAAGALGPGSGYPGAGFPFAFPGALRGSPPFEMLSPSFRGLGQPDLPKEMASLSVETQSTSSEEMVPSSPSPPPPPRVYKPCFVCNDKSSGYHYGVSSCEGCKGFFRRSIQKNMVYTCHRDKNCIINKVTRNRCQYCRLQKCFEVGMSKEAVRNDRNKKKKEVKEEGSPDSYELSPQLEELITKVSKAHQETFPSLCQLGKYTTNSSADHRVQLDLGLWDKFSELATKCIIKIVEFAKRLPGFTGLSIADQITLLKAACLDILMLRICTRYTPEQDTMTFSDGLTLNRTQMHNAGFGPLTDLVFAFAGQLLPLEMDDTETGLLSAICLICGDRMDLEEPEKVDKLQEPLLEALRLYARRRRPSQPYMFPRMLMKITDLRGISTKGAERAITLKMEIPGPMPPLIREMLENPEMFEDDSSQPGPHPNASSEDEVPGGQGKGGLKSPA
# Chain of Nuclear respiratory factor 1 (Homo sapiens) (Q16656 whole entry, looked up): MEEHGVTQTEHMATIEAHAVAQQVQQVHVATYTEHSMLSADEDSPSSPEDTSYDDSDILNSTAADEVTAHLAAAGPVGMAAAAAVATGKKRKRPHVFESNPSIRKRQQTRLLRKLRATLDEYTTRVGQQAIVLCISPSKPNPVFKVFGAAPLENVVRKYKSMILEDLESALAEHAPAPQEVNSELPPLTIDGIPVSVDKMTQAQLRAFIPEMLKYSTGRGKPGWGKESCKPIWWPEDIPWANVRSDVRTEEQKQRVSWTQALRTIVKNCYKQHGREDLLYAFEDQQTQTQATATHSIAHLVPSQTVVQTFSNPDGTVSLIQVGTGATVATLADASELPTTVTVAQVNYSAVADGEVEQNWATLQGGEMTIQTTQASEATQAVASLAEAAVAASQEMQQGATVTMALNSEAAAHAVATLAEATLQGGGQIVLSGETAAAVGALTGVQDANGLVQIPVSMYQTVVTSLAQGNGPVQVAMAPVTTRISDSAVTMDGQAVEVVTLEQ
# Chain of human Peroxisome Proliferator-activated Receptor alpha (PPARa), PPARA (gene 5465) (Q07869 whole entry, looked up, the tested form may be a part): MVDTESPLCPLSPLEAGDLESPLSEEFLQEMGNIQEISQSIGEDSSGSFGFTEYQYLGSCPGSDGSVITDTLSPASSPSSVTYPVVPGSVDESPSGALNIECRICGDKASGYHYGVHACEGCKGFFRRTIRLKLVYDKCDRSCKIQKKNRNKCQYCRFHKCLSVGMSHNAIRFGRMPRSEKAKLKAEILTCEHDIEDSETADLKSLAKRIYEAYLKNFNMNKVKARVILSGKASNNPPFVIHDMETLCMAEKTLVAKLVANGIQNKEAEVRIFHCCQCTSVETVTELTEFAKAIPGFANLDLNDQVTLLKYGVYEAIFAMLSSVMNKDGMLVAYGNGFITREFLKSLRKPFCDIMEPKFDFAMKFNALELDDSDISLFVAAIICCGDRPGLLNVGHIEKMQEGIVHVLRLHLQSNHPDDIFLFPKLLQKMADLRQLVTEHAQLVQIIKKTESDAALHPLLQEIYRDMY
# Chain of human Peroxisome Proliferator-activated Receptor delta (PPARd), PPARD (gene 5467) (Q03181 whole entry, looked up, the tested form may be a part): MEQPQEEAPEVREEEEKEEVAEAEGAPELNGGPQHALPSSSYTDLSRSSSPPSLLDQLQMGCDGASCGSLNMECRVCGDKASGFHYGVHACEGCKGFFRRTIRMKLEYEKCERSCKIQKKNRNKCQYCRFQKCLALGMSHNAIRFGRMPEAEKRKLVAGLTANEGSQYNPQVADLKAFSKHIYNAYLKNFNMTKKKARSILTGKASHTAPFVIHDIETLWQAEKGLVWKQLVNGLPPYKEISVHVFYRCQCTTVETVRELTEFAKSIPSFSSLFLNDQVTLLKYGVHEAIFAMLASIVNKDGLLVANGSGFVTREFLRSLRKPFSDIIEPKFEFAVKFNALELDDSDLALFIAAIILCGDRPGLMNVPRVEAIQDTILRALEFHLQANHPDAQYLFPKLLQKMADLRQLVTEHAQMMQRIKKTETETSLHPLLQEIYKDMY
# Chain of Nuclear receptor subfamily 1 group I member 2 (Homo sapiens) (O75469 whole entry, looked up, the tested form may be a part): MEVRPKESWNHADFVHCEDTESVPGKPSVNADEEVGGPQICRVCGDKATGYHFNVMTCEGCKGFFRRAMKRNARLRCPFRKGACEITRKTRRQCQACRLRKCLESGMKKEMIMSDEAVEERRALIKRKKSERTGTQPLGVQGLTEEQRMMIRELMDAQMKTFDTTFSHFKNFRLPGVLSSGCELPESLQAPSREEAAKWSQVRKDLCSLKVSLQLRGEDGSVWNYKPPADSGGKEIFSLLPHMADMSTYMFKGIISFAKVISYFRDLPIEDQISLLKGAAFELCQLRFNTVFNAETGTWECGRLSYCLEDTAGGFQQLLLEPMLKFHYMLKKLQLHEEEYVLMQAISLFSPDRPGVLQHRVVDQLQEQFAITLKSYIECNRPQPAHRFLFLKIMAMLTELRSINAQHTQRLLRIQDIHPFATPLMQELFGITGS
# Chain of Cellular tumor antigen p53 (Homo sapiens) (P04637 whole entry, looked up): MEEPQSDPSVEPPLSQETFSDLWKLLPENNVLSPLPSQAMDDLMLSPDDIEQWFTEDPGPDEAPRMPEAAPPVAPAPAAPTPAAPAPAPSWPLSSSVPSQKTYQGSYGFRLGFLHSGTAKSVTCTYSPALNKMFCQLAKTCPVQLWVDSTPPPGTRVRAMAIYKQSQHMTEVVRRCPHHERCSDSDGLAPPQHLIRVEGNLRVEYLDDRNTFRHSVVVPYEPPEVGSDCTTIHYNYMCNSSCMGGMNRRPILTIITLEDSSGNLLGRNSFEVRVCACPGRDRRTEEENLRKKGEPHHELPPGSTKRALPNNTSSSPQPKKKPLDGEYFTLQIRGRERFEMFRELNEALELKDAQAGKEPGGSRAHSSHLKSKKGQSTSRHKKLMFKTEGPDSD
# Chain of Myc proto-oncogene protein (Homo sapiens) (P01106 whole entry, looked up): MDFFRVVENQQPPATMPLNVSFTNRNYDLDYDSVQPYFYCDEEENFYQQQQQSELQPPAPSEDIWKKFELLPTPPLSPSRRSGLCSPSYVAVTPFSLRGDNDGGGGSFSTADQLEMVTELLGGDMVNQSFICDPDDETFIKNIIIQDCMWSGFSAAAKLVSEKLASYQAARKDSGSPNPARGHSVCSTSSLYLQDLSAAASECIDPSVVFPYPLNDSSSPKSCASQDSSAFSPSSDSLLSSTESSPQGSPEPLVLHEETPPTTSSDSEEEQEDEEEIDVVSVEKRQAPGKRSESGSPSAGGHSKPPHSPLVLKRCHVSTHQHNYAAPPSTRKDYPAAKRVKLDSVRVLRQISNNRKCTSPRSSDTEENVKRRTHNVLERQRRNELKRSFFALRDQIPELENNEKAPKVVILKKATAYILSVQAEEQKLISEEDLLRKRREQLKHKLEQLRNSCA
# Chain of Peroxisome proliferator-activated receptor gamma (Homo sapiens) (P37231 whole entry, looked up, the tested form may be a part): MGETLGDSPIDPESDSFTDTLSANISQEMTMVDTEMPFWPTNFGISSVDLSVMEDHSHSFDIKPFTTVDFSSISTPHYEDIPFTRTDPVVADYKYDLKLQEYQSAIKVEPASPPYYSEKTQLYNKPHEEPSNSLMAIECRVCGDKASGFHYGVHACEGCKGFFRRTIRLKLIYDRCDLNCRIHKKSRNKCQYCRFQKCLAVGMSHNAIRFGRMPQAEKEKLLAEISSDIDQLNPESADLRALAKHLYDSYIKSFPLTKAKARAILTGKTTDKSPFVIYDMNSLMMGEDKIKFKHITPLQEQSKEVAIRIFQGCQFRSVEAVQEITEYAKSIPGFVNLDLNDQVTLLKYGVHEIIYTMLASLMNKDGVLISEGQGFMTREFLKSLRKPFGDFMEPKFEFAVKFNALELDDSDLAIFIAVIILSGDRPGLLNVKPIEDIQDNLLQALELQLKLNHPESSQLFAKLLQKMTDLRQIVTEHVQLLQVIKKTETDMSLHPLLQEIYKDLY
# Chain of Retinoic acid receptor alpha (Homo sapiens) (P10276 whole entry, looked up, the tested form may be a part): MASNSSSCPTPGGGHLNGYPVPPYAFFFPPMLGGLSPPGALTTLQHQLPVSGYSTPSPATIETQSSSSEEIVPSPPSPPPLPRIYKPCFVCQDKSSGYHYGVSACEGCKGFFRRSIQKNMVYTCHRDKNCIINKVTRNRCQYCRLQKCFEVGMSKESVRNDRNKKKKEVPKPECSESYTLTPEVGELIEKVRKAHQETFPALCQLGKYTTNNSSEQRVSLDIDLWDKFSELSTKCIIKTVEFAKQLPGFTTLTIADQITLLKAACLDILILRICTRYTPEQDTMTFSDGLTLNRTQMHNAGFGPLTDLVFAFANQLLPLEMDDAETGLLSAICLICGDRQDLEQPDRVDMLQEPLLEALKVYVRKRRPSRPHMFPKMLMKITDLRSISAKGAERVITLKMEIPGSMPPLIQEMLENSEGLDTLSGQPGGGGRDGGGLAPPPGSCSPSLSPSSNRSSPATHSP
# Chain of human Retinoic Acid Receptor beta (RARb), RARB (gene 5915) (P10826 whole entry, looked up, the tested form may be a part): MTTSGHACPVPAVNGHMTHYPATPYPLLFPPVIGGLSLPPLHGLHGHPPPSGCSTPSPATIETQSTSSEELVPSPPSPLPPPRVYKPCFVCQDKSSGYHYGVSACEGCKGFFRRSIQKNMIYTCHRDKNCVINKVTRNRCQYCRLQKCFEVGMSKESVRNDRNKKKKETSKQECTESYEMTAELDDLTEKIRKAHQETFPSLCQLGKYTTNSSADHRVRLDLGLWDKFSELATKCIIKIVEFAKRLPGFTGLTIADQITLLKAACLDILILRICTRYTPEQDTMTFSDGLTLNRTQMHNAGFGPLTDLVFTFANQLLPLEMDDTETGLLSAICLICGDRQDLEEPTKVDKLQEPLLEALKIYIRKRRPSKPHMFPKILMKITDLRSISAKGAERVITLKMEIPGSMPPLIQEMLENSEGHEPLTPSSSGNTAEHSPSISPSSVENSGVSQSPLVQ
smiles,measurement,setting,value
CC(=O)OC/C=C(\C)CCC=C(C)C,outcome,[1],inactive
same,outcome,[2],inactive
same,outcome,[3],inactive
same,outcome,[4],inactive
same,outcome,[5],inactive
same,outcome,[6],inactive
same,outcome,[7],inactive
same,outcome,[8],inactive
same,outcome,[9],inactive
same,outcome,[10],inactive
same,outcome,[11],inactive
same,outcome,[12],inactive
same,outcome,[13],inactive
same,outcome,[14],inactive
same,outcome,[15],inactive
CCCCCCCC=O,outcome,[1],inactive
same,outcome,[3],inactive
same,outcome,[16],inactive
same,outcome,[4],inactive
same,outcome,[5],inactive
same,outcome,[6],inactive
same,outcome,[7],inactive
same,outcome,[8],inactive
same,outcome,[9],inactive
same,outcome,[10],inactive
same,outcome,[17],inactive
same,outcome,[11],inactive
same,outcome,[12],inactive
same,outcome,[13],inactive
same,AC50,[14],100 µM (active)
same,outcome,[15],inactive
C=CCc1ccc(O)c(OC)c1,outcome,[1],inactive
same,outcome,[2],inactive
same,outcome,[3],inactive
same,AC50,[4],27 µM (active)
same,outcome,[5],inactive
same,outcome,[6],inactive
same,outcome,[7],inactive
same,outcome,[8],inactive
same,outcome,[9],inactive
same,outcome,[10],inactive
same,outcome,[17],inactive
same,outcome,[12],inactive
same,outcome,[13],inactive
same,AC50,[14],40.5 µM (active)
same,AC50,[15],38.5 µM (active)
C1CCC(SSC2CCCCC2)CC1,outcome,[1],inactive
same,outcome,[3],inactive
same,outcome,[16],inactive
same,AC50,[4],75.5 µM (active)
same,outcome,[5],inactive
same,outcome,[6],inactive
same,AC50,[7],20 µM (active)
same,outcome,[8],inactive
same,AC50,[9],26.5 µM (active)
same,AC50,[10],32.7 µM (active)
same,outcome,[17],inactive
same,outcome,[11],inactive
same,outcome,[12],inactive
same,AC50,[13],28.5 µM (active)
same,outcome,[14],inactive
same,outcome,[15],inactive
same,outcome,[18],inactive
COc1cc(S(=O)(=O)O)c(C)cc1N=Nc1c(O)ccc2cc(S(=O)(=O)O)ccc12,outcome,[1],inactive
same,outcome,[2],inactive
same,outcome,[3],inactive
same,outcome,[4],inactive
same,outcome,[5],inactive
same,outcome,[6],inactive
same,outcome,[7],inactive
same,outcome,[8],inactive
same,outcome,[9],inactive
same,outcome,[10],inactive
same,outcome,[11],inactive
same,outcome,[12],inactive
same,outcome,[13],inactive
same,outcome,[14],inactive
CC1=C(/C=C/C(C)=C/C=C/C(C)=C/CO)C(C)(C)CCC1,outcome,[1],inactive
same,AC50,[3],139 µM (active)
same,outcome,[16],inactive
same,AC50,[4],44.2 µM (active)
same,outcome,[5],inactive
same,outcome,[6],inactive
same,outcome,[7],inactive
same,outcome,[8],inactive
same,AC50,[9],33 µM (active)
same,AC50,[10],15.6 µM (active)
same,outcome,[12],inactive
same,outcome,[19],inactive
same,AC50,[20],0.073 µM (active)
same,AC50,[13],27.6 µM (active)
same,AC50,[14],28.1 µM (active)
same,AC50,[15],0.28 µM (active)
same,AC50,[18],0.117 µM (active)
COc1cc(/C=C/C(=O)CC(=O)/C=C/c2ccc(O)c(OC)c2)ccc1O,outcome,[1],inactive
same,outcome,[3],inactive
same,AC50,[16],33.4 µM (active)
same,AC50,[4],8.71 µM (active)
same,AC50,[5],33.4 µM (active)
same,AC50,[6],50.2 µM (active)
same,outcome,[17],inactive
same,outcome,[11],inactive
same,outcome,[20],inactive
same,AC50,[14],8 µM (active)
same,outcome,[15],inactive
same,outcome,[18],inactive
Cc1nc(-c2ccc3c(c2)CCN(CCC2CCC(NC(=O)/C=C/c4ccc(F)cc4)CC2)CC3)no1 (centres undefined),outcome,[1],inactive
same,outcome,[3],inactive
same,outcome,[16],inactive
same,outcome,[4],inactive
same,outcome,[5],inactive
same,outcome,[6],inactive
same,outcome,[7],inactive
same,outcome,[8],inactive
same,AC50,[9],12.8 µM (active)
same,AC50,[10],12.9 µM (active)
same,outcome,[17],inactive
same,outcome,[12],inactive
same,AC50,[13],4.71 µM (active)
same,outcome,[14],inactive
Cc1cc(NC(=O)C(=O)O)cc(C)c1Oc1ccc(O)c2c1CCC2,outcome,[1],inactive
same,outcome,[3],inactive
same,outcome,[4],inactive
same,outcome,[5],inactive
same,outcome,[6],inactive
same,outcome,[7],inactive
same,outcome,[8],inactive
same,outcome,[9],inactive
same,outcome,[10],inactive
same,outcome,[17],inactive
same,outcome,[11],inactive
same,outcome,[12],inactive
same,outcome,[13],inactive
same,outcome,[15],inactive
